Only some compounds are listed: those with a hit (about 8.6% of all), similar ones and a draw of the others.
Marburg entry: inhibitors of Marburg virus binding or entry into cells; 6.5% of 18,000 active; Marburg virus pseudotype entry/binding inhibition, cell-based; Potency, µM (doses to about 49.2 µM), most hits filed as inhibitors
Lassa entry: Lassa virus entry inhibition. 4.1% of 18,000 active. Potency, µM (top dose mostly 49.2 µM), actives largely listed as inhibitors. Lassa virus pseudotyped entry inhibition, cell-based qHTS
Hits are given with their value; ! = a repeat was not active; [ ] = dose if it differs, or a comment. Calls follow the shape of the full dose curve; tested in HEK293 cells.

How did COC(=O)[C@@H]1CC[C@H](C)[C@@H](c2ccc(C)cc2)N1C(=O)c1ccc(C=NO[C@@H](C)c2cn([C@H](CO)Cc3ccccc3)nn2)cc1 do in these assays?
Marburg entry: inactive[8.59 µM]

How did CCN1C(=NCCCOC(C)C)N[C@H](c2ccccc2)[C@H](C(=O)OC)[C@H]1C do in these assays?
Marburg entry: inactive[8.59 µM]; Lassa entry: inactive[8.59 µM]

Results for CC(Cc1cccc(C(F)(F)F)c1)NCCCc1ccccc1 (stereo not drawn) ?
Marburg entry: 14µM; Lassa entry: 32µM

How did CCOC(=O)C1=C(CCl)NC(=O)N(C(C)=O)C1c1ccccc1 (stereo not drawn) do in these assays?
Marburg entry: inactive[8.59 µM]

How did O=C1NC2CCCCN2C12CCN(CCCN1c3ccccc3CCc3ccc(Cl)cc31)CC2 (stereo not drawn) do in these assays?
Marburg entry: 7.1µM; Lassa entry: 28µM

How did NS(=O)(=O)c1ccc(N=Nc2c(O)[nH]c3ccc(C(=O)NCc4ccncc4)cc23)cc1 do in these assays?
Marburg entry: inactive

What do the screens show for `C=NCc1cc2c(OC[C@@H](O)CNC(C)(C)C)cccc2[nH]1`?
Marburg entry: inconclusive; Lassa entry: inactive

How did Cc1scc2c1N(C(=O)CN1CCN(C)CC1)c1ccccc1NC2=O do in these assays?
Marburg entry: inactive; Lassa entry: inactive

Results for COC(=O)C1=C(C)N(CC#C[Si](C)(C)C)C(=O)N(C(C)=O)C1c1ccccc1 (stereo not drawn) ?
Marburg entry: inactive[8.59 µM]; Lassa entry: inactive[8.59 µM]

Results for C[C@H]1CN(CCc2ccccc2)C(=O)[C@H]1CC(=O)Nc1ccccc1 ?
Marburg entry: inactive; Lassa entry: inactive

Results for COc1cc2c3cc1Oc1c(OC)c(OC)cc4c1[C@@H](Cc1ccc(OC(=O)c5ccc([N+](=O)[O-])cc5)c(c1)Oc1ccc(cc1)C[C@@H]3N(C)CC2)N(C)CC4 ?
Marburg entry: 0.63µM; Lassa entry: inconclusive

What do the screens show for `C=C[C@]1(C)C[C@@H](OC(=O)CSC(C)(C)CNC(=O)[C@H](N)C(C)C)[C@]2(C)[C@H](C)CC[C@]3(CCC(=O)[C@H]32)[C@@H](C)[C@@H]1O`?
Marburg entry: 13µM; Lassa entry: inactive

Results for Nc1ncnc2nc[nH]c12 ?
Marburg entry: inactive; Lassa entry: inactive

Results for C[C@H]1CN(c2ccccc2)C(=O)[C@H]1CC(=O)Nc1ccc(Br)cc1 ?
Marburg entry: inactive; Lassa entry: inactive

Results for CCC(C)[C@H]1O[C@]2(C=C[C@@H]1C)C[C@@H]1C[C@@H](C/C=C(\C)[C@@H](O[C@H]3C[C@H](OC)[C@@H](O[C@H]4C[C@H](OC)[C@H](NC(C)=O)[C@H](C)O4)[C@H](C)O3)[C@@H](C)/C=C/C=C3\CO[C@@H]4[C@H](O)C(C)=C[C@@H](C(=O)O1)[C@]34O)O2 (stereo partly drawn) ?
Marburg entry: 8.91µM; Lassa entry: 12.6µM

What do the screens show for `COc1cc2c(c(OC)c1OC)C(c1ccccc1)(c1ccccc1)CC2NC(=O)C(F)(F)F` (stereo not drawn)?
Marburg entry: inactive[8.59 µM]; Lassa entry: inactive[8.59 µM]

How did COC(=O)C1=C(C)N(CC2CC2)C(=O)NC1c1ccccc1 (stereo not drawn) do in these assays?
Marburg entry: inactive[8.59 µM]; Lassa entry: inactive[8.59 µM]

Results for C=C[C@H]1C[C@H]2C=CCCOP(=O)(O2)O1 ?
Marburg entry: inconclusive; Lassa entry: inactive

Results for COC(=O)C[C@H]1c2ccccc2[C@@H]2C(=C[C@@H](C)[C@H]3C(=O)N(O)C(=O)[C@H]32)N1C(=O)OC ?
Marburg entry: inactive[8.59 µM]; Lassa entry: inactive[8.59 µM]

Results for CN1CCN(C2Cc3ccccc3Sc3ccc(Cl)cc32)CC1 (stereo not drawn) ?
Marburg entry: 12.6µM; Lassa entry: inconclusive

What do the screens show for `C[C@H]1C=CCC(=O)NCc2cccc(c2)CNC(=O)N[C@@H]1c1ccccc1`?
Marburg entry: inconclusive; Lassa entry: inactive[8.59 µM]

Results for COc1ccc(COC(=O)NN=C2C[C@@H](O)[C@@H](O)[C@@H]3[C@H]4C(=O)N(C5CCCCC5)C(=O)[C@@H]4CC[C@@H]23)cc1 ?
Marburg entry: inactive[8.59 µM]

Results for C[C@@H]1O[C@@H](O[C@H]2C[C@@H](O)[C@]3(CO)[C@@H]4C(CC[C@]3(O)C2)[C@@]2(O)CC[C@H](C3=CC(=O)OC3)[C@@]2(C)C[C@H]4O)[C@H](O)[C@H](O)[C@H]1O (stereo partly drawn) ?
Marburg entry: inconclusive; Lassa entry: 0.316µM

What do the screens show for `COC(=O)[C@@H]1CC[C@H](C)[C@@H](c2ccc(C)cc2)N1C(=O)c1ccc(C=NO[C@@H](C)c2cc(-c3c(C)cc(C)cc3C)no2)cc1`?
Marburg entry: inactive[8.59 µM]; Lassa entry: inactive[8.59 µM]

How did COCc1c(C(=O)N2CCN(C3CCCC3)CC2)cnn1-c1ncc2c(n1)-c1ccccc1CCC2 do in these assays?
Marburg entry: inactive; Lassa entry: inactive

How did COC(=O)CC=C[C@@H](C)[C@H](OC)c1cc(F)ccc1Br do in these assays?
Marburg entry: inactive[8.59 µM]; Lassa entry: inactive[8.59 µM]

How did CC(C)C[C@H]1COc2cc(F)ccc2S(=O)(=O)N1 do in these assays?
Marburg entry: inactive; Lassa entry: inconclusive

What do the screens show for `COc1ccc([C@H]2O[C@@H](c3ccc(OC)c(OC)c3)[C@H](C)[C@@H]2C)cc1OC`?
Marburg entry: inactive; Lassa entry: inactive

Results for Cc1cnc(SCc2ccccn2)nc1C1CCCN(C(=O)c2scc3c2CCCC3)C1 (stereo not drawn) ?
Marburg entry: 10µM; Lassa entry: inconclusive

What do the screens show for `COC(=O)C1=C(C(=O)OC)[C@@H]2N(CC=C(C)C)c3ccccc3[C@@]23CCC(=O)N(Cc2cccc(C(F)(F)F)c2)C3=N1`?
Marburg entry: inactive[8.59 µM]; Lassa entry: inactive[8.59 µM]

What do the screens show for `CCOC(=O)NN=C1C[C@@H](O)[C@@H](O)[C@@H]2[C@H]3C(=O)N(c4ccc(F)cc4F)C(=O)[C@@H]3CC[C@H]12`?
Marburg entry: inactive[8.59 µM]; Lassa entry: inactive[8.59 µM]

How did CCN(CC)CCNC(=O)c1cnn(-c2ncc3c(n2)-c2ccc(OC)cc2CC3)c1C do in these assays?
Marburg entry: 13µM; Lassa entry: inconclusive

What do the screens show for `COc1cccc(-c2ccc3ncnc(NC4CCNCC4)c3c2)c1`?
Marburg entry: inconclusive; Lassa entry: inactive

How did CCN1C(=NCC(C)C)N[C@@H](CCc2ccccc2)[C@H](C(=O)OC)[C@H]1C do in these assays?
Marburg entry: inconclusive; Lassa entry: inactive[8.59 µM]

How did Cc1ccc(-c2c(C)cc3oc(=O)cc(-c4ccccc4)c3c2C)cc1 do in these assays?
Marburg entry: inactive; Lassa entry: inconclusive

Results for Cc1cc(=O)oc2cc(NC(=O)[C@H](CCCCN)NC(=O)[C@H](CC3CCCCC3)NC(=O)OCC3c4ccccc4-c4ccccc43)ccc12 ?
Marburg entry: 10µM; Lassa entry: inconclusive

Results for Cc1cc(=O)c2c(O)c3c(O)cc(=O)c4c3c3c(cc(O)c1c23)C(C)(C)C=4O ?
Marburg entry: 6.31µM; Lassa entry: 6.31µM

What do the screens show for `O=S1(=O)CCSCCN1Cc1ccc(Br)cc1`?
Marburg entry: inactive; Lassa entry: inactive

Results for CCOC(=O)[C@]12C[C@]3(C)CCN(C(=O)N[C@@H]1c1ccccc1)[C@@H]32 ?
Marburg entry: inactive[8.59 µM]; Lassa entry: inactive[8.59 µM]

How did COc1cc2c3cc1Oc1c(OC)c(OC)cc4c1[C@@H](Cc1ccc(O)c(c1)Oc1ccc(cc1)C[C@@H]3N(C)CC2)N(C)CC4 do in these assays?
Marburg entry: 2.8µM; Lassa entry: 11µM

What do the screens show for `CCN1C(=O)c2ccccc2C1Nc1ccc(OCCN2CCCCC2)cc1` (stereo not drawn)?
Marburg entry: inactive; Lassa entry: inactive

How did Clc1ccc(Cn2c(CN3CCCC3)nc3ccccc32)cc1 do in these assays?
Marburg entry: inactive; Lassa entry: inactive

How did COc1ccccc1C1CN(CCNC(=O)c2cnsn2)Cc2ccccc2O1 (stereo not drawn) do in these assays?
Marburg entry: inconclusive; Lassa entry: inactive

High-throughput results: PubChem, National Center for Advancing Translational Sciences (NCATS)
